Molecules are shown by their SMILES. Inconclusive results are not listed. Where a call stands in place of a potency, no number is given. Values without a mark were called inactive. The source made the active and inactive calls. Calls come from the whole dose curve; as a rule, active = well fitted cell-killing curve with a large enough effect in the repeat runs; inconclusive = weak or mixed curves, or effect the other way; inactive = flat fitted curve, though single readings scatter.

In PubChem BioAssay (Tox21) one finds Potency and activity change, negative = cytotoxicity data, which are given here for 40 molecules.

The nature of the assay: qHTS assay to identify small molecule antagonists of the retinoid acid receptor (RAR) signaling pathway - cell viability counter screen (AID 1159551). Note: nearly all actives have a fitted effect of over 35% in size. As to conditions: C3RL4 cells viability, ATP luminescence (CellTiter-Glo), 6 h; series mostly up to 92.4 µM. The source says:
U.S. Tox21 Program National Center for Advancing Translational Sciences [NCATS] NIH Chemical Genomics Center [NCGC] U.S. Environmental Protection Agency [EPA] National Institutes of Environmental Health Sciences [NIEHS] National Toxicology Program [NTP] U.S. Food and Drug Administration [FDA] Tox21 Assay Overview: All-trans Retinoic acid (atRA) is the potent natural metabolite of retinol and plays an important role in normal embryonic development and maintenance of cellular phenotype in adult animals. atRA is the activating ligand for the retinoic acid receptors (RARs) which form heterodimers with retinoid X receptors (RXRs) on the retinoic acid response element (RARE). Through activation of the RAR/RXRs nuclear receptors, atRA regulates the transcription of a large number of protein-coding genes and regulatory RNAs. Intracellular levels of atRA are controlled by the retinol signaling pathway (RSP) that regulates the biosynthesis and catabolism of atRA to maintain physiological levels. Chemicals that interfere with the RSP can cause abnormal intracellular levels of atRA and therefore are potential developmental toxicants. To assess compounds for the potential adverse effect on embryonic development through interfering with retinol signaling, a cell-based RARE luciferase reporter gene assay was used. C3RL4 cell line (OARSA/CFSAN/FDA, Laurel, MD) was used to screen Tox21 10K compound library for identifying inhibitors of the RSP. Also cytotoxicity was assessed by determining the viability of cells based on the quantitation of ATP.
Tox21 Assay Protocol Summary: C3RL4 cells were seeded at 1,000/well in 4 uL of assay medium into white solid 1,536-well tissue culture plates (Greiner Bio-One North America Inc. Monroe, NC) using a Multidrop Combi (Thermo Scientific, Waltham, MA) dispenser. After incubation at 37 C and 5% CO2 for an overnight, 23 nL of compounds dissolved in DMSO, positive control or DMSO only were transferred by a Pintool station (Kalypsys, San Diego, CA). One ul of 1 uM (final concentration) of Retinol was added right after the compound addition by using a Flying Reagent Dispenser (FRD) (Aurora Discovery, San Diego, CA). After 6 hr incubation at 37 C and 5% CO2, 5 uL of CellTiter-Glo reagent (Promega Corporation, Madison, WI) was added to each assay plate using an FRD. Luminescence was quantified on a ViewLux plate reader (PerkinElmer, Waltham, MA) after 30 min incubation at room temperature.
(Quantitative high-throughput screening tests each substance at several concentrations.)
`COc1cc(Cl)ccc1Oc1ccc(Cl)cc1Cl`: the Potency result was “inactive”.
Take `CCCCC(CC)CN1C(=O)C2C3C=CC(C3)C2C1=O` (stereo not given): the Potency entry was “inactive”.
On to `CC(C)O.CC(C)O.CCOC(=O)/C=C(\C)O.CCOC(=O)/C=C(\C)O.[Ti]`, for which the Potency entry was “inactive”.
For the molecule `CC1=CCCC(C)(C)C12CCC(C)O2` (stereo not given), the Potency result is “inactive”.
Still for that read-out and setting: for `CCOC(=O)COC(=O)c1cc(Oc2ccc(C(F)(F)F)cc2Cl)ccc1[N+](=O)[O-]` the value was “inactive”; for `C=CCOc1ccccc1OCC(O)CNC(C)C` (stereo not given), “inactive”.
Regarding `Nc1ccc(S(=O)(=O)Nc2ccccc2)cc1`, the Potency entry is “inactive”.
For `CCC(=O)O[C@]1(C(=O)CCl)[C@@H](C)C[C@H]2[C@@H]3CCC4=CC(=O)C=C[C@]4(C)[C@@]3(F)[C@@H](O)C[C@@]21C`, the Potency result is “inactive”.
Regarding `COCCCN1CCC(NC(=O)c2cc(Cl)c(N)c3c2OCC3)CC1`, the Potency entry was “inactive”.
On the same count and under the same terms, for `CCOC(=O)C(=O)CCc1ccccc1` the value was “inactive”; for `CCCOC(C(=O)OC1CCN(C)CC1)(c1ccccc1)c1ccccc1`, “inactive”; for `CCC(Cl)CCC(Cl)C(Cl)CC(Cl)C(Cl)C(Cl)CCl` (stereo not given), “inactive”.
In the case of `C[Si](C)(CCCN)O[Si](C)(C)CCCN`, the Potency entry is “inactive”.
On to `CC1=CC=C(C(C)C)CC1`, for which the Potency result was “inactive”.
The same measure, in the same setting: with `CCO[C@H](Cc1ccc(OCCc2ccc(OS(C)(=O)=O)cc2)cc1)C(=O)O` the entry was “inactive”; with `CN1Cc2cc(C(=O)N3CCC(C4CCNCC4)CC3)ccc2NC(CC(=O)O)C1=O` (stereo not given), “inactive”; with `CC(C)(CO)[N+](=O)[O-]`, “inactive”.
For the molecule `O=C(Cl)c1cc(C(=O)Cl)cc(C(=O)Cl)c1`, the Potency entry is “inactive”.
For `NS(=O)(=O)c1ccc(N2CCCCS2(=O)=O)cc1`, the Potency result was “inactive”.
Take `CC(=O)OC[C@H]1O[C@@H](n2ncc(=O)[nH]c2=O)[C@H](OC(C)=O)[C@@H]1OC(C)=O`: the Potency entry was “inactive”.
Take `CNCCCN1c2ccccc2CCc2ccccc21`: the Potency result is “inactive”.
Turning to `O=S(=O)(Oc1ccc(Cl)cc1)c1ccccc1`, the Potency entry is “inactive”.
On the same count and under the same terms, for `COC(=O)c1ccc(I)cc1S(=O)(=O)NC(=O)Nc1nc(C)nc(OC)n1` the value was “inactive”.
For the molecule `C/C(=C(\CCOP(=O)(O)O)SC(=O)c1ccccc1)N(C=O)Cc1cnc(C)nc1N`, the activity change, negative = cytotoxicity is 2.57% [at 8.39 µM].
Turning to `CN(C)c1ccc(CCO)cc1`, the Potency entry was “inactive”.
As to `CCOC(=O)C(O)c1ccccc1` (stereo not given), the Potency entry was “inactive”.
Still for that read-out and setting: for `CCN(CC)CCNC(=O)c1cc(Br)c(N)cc1OC` the value was “inactive”.
In the case of `CCN(CC)CCNc1ccc(CNC=O)c2sc3ccc(OC)cc3c(=O)c12`, the Potency result is “inactive”.
In the case of `OC(CN1CCC(Cc2ccc(F)cc2)CC1)c1ccc(Cl)cc1` (stereo not given), the Potency result was “inactive”.
On the same count and under the same terms, with `CN(C)CCN(Cc1ccccc1)c1ccccn1` the entry was “inactive”.
For `CC[N+]1(CC)CCC(=C(c2ccccc2)c2ccccc2)C1C` (stereo not given), the Potency result is “inactive”.
On to `O=C(Nc1ccc(S(=O)(=O)N2CCOCC2)cc1)c1cc(Cl)ccc1NS(=O)(=O)c1ccc(Cl)s1`, for which the Potency entry was “inactive”.
As for `C/C=C(/C(=C/C)c1ccc(OC(C)=O)cc1)c1ccc(OC(C)=O)cc1`, the Potency result was “inactive”.
On to `CCCCc1ncc(/C=C(\Cc2cccs2)C(=O)O)n1Cc1ccc(C(=O)O)cc1`, for which the Potency entry was “inactive”.
For the molecule `C=CC1CC2C=CC1C2` (stereo not given), the Potency entry is “inactive”.
As for `CCCCCCCCCCCCCCCCCCOS(=O)(=O)O`, the Potency result is “inactive”.
As for `COc1cc2c(cc1OC)C(C(C(=O)N(CCc1ccc(OC)c(OC)c1OC)CCc1ccc(OC)c(OC)c1OC)c1ccccc1)=NCC2` (stereo not given), the Potency entry is “inactive”.
Consider `Nc1c(CC(=O)O)cccc1C(=O)c1ccc(Br)cc1`, for which the Potency result was “inactive”.
As to `Cc1cccc(Nc2ccccc2)c1`, the Potency result was “inactive”.
On to `Cc1cccc(C)c1NC(=O)CN(CC(=O)O)CC(=O)O`, for which the Potency result is “inactive”.
